# Assay results published in PubChem BioAssay AID1963317 (National Center for Advancing Translational Sciences (NCATS), 2024).
# Records with an inconclusive call do not appear. Values without a mark were called inactive. Active and inactive are the calls of the source. The call rests on the fitted dose curve.
# Molecular target: Tyrosine-protein kinase ABL1 (Homo sapiens) (UniProt P00519)
# Experiment: ABL1 kinase (ABL1-N-HiBiT) enzymatic inhibition screen - Functional assay
# Conditions: luminescence; series mostly up to 57.5 µM; activity change, negative = inhibition: at the top concentration
# Summary of the method: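 ABL1-N-HiBiT enzyme (10 nM final) preincubated with compounds 30 min at room temperature in buffer with 87.5 uM ATP, then reacted with abltide peptide substrate 3 h at room temperature. Remaining ATP read by Kinase-Glo Plus luminescence.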
# Chain of Tyrosine-protein kinase ABL1 (Homo sapiens) (P00519 whole entry, looked up): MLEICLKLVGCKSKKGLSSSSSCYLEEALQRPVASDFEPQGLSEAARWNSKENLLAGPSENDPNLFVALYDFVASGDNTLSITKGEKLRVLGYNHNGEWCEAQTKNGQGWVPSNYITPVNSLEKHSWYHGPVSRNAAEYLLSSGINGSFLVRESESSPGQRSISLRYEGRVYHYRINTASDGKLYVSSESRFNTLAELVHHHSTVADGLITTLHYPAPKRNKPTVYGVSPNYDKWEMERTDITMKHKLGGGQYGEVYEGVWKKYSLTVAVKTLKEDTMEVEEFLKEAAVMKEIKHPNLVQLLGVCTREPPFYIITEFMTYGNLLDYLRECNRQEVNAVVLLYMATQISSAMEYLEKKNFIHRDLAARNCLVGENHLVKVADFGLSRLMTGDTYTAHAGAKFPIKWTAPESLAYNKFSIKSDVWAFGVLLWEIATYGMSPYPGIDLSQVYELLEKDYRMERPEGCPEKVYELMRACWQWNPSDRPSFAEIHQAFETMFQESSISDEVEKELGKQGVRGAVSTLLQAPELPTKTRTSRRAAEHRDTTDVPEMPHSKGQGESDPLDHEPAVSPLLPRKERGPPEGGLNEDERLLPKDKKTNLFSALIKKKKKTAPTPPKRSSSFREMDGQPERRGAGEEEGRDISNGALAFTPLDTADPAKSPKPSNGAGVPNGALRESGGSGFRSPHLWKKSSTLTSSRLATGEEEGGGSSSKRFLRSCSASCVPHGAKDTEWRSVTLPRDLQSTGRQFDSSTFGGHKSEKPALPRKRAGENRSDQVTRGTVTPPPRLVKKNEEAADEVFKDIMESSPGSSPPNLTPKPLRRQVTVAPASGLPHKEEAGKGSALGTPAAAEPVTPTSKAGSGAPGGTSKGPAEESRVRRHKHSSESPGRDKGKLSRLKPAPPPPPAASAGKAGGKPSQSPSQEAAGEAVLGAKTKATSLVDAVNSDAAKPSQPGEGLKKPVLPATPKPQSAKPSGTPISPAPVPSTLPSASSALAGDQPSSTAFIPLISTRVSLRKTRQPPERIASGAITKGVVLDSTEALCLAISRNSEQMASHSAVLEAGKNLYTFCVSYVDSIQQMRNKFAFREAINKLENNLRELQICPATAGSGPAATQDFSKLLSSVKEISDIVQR
Structure (SMILES),"activity change, negative = inhibition",Potency
c1ccc(-c2oc3ncnc(NC[C@@H]4CCCO4)c3c2-c2ccccc2)cc1,-28.4%,–
c1cc(-c2cc(C3CCNCC3)[nH]n2)ccn1,38.6% [at 28.8 µM],–
Cc1ccccc1-n1c([C@H](C)Nc2nc(N)nc3nc[nH]c23)nc2cccc(C)c2c1=O,46.3%,–
CNC(=O)c1ccccc1Nc1nc(Nc2ccc(N3CCOCC3)cc2OC)ncc1Cl,22%,–
Cc1cc(Nc2ncc3cc(-c4c(Cl)cccc4Cl)c(=O)n(C)c3n2)ccc1F,–,37.5 nM (active)
Cc1cc(C)c(/C=C2\C(=O)Nc3ccccc32)[nH]1,33.1%,–
CCNC(=O)Nc1ccc(-c2nc3c(c(N4CCOC[C@@H]4C)n2)CCN(c2ncccn2)C3)cc1,27.9%,–
Cn1cc(-c2cc3c(N4CCN(c5ncc([C@@](C)(N)c6ccc(F)cc6)cn5)CC4)ncnn3c2)cn1,–,12900 nM (active)
CC(C)CCN1c2nc(Nc3cc(F)c(O)c(F)c3)ncc2N(C)C(=O)C1C (stereo unspecified),8.52%,–
CO[C@H]1/C=C/O[C@@]2(C)Oc3c(C)c(O)c4c(O)c(c(/C=N\N5CCN(C6CCCC6)CC5)c(O)c4c3C2=O)NC(=O)/C(C)=C\C=C\[C@H](C)[C@H](O)[C@@H](C)[C@@H](O)[C@@H](C)[C@H](OC(C)=O)[C@@H]1C,34.2%,–
COc1cc(N2CCC(O)CC2)ccc1Nc1nc(Nc2ccccc2S(=O)(=O)C(C)C)c2[nH]cnc2n1,23.2%,–
Cc1nc2ccc(-n3ncc(C(=O)c4cc5ccccc5[nH]4)c3N)cc2[nH]1,10.1%,–
Cn1sc(=O)n(Cc2ccccc2)c1=O,38.2%,–
O=S(=O)(/N=C/c1c(O)ccc2ccccc12)c1cccs1,36.2%,–
Cn1ncc(NC(=O)c2nc(-c3c(F)cccc3F)sc2N)c1N1CC[C@@H](N)[C@H](F)CC1,37.9%,–
Cc1cccc(C)c1-n1c(=O)c2cnc(Nc3ccc(N4CCN(C)CC4)cc3)nc2n2c3ccccc3nc12,–,4080 nM (active)
Cc1ccc(C(=O)Nc2ccc(CN3CCN(C)CC3)c(C(F)(F)F)c2)cc1C#Cc1cnc2[nH]ncc2c1,–,11.2 nM (active)
CCCCCCCCCCCCc1ccc(S(=O)(=O)Nc2nncs2)cc1,33.8%,–

Structure (SMILES),"activity change, negative = inhibition",Potency
COc1ccc(CNC(=O)Nc2ncc([N+](=O)[O-])s2)cc1,37.2%,–
NC1(C(=O)N[C@@H](CCO)c2ccc(Cl)cc2)CCN(c2ncnc3[nH]ccc23)CC1,27.4%,–
Cc1cc(Nc2ncc3c(n2)N(C)C(=O)N(c2cc(NC(=O)c4cccc(C(F)(F)F)c4)ccc2C)C3)n(C)n1,–,141 nM (active)
Cc1cc(O)c2c(c1)C(=O)c1cc(O)cc(O)c1C2=O,17.4%,–
CCn1c(=O)c(-c2ccc(Cl)cc2Cl)cc2cnc(Nc3ccc(N4CCNCC4)c(F)c3)nc21,–,62.9 nM (active)
COc1cc2ncnc(-n3nc(-c4ccccn4)nc3N)c2cc1OC,–,1060 nM [activator] (active)
O=C(Nc1cc(C(F)(F)F)ccc1N1CCCCC1)c1ccncc1,46.1%,–
Cc1ccc(C(=O)Nc2ccc(Oc3cc4cnn(C)c4cc3-c3cn[nH]c3)c(F)c2)c(=O)n1-c1ccc(F)cc1,37.5%,–
COc1cc2ncnc(Oc3cccc(NC(=O)Nc4cc(C(C)(C)C(F)(F)F)on4)c3)c2cc1OC,–,2500 nM (active)
Cc1c(Cl)cccc1S(=O)(=O)Nc1nc(NCCc2ccccc2)nc2c1CN(Cc1ccccc1)CC2,39.5%,–
COc1ccc(-n2c(C)c([N+](=O)[O-])c3ccc(O)cc32)cc1,34.3%,–
C=CC(=O)Nc1cccc(Oc2nc(Nc3ccc(N4CCN(C)CC4)cc3OC)ncc2Cl)c1,17.5%,–
COc1cc(N2CCN(C)CC2)ccc1Nc1nc(N)c(C(=O)c2c(Cl)cccc2Cl)s1,46.2%,–
CCN1/C(=C\C(C)=O)Sc2ccc(OC)cc21,37.8%,–
CN1CCN(CCCNc2ncc(Cl)c(-c3cc4c(C(=O)NC5CC5)cccc4s3)n2)CC1,48.8%,–
O=C(O)C1(Cc2cccc(Nc3nccs3)n2)CCC(Oc2cccc(Cl)c2F)CC1 (stereo unspecified),–,1030 nM (active)
CCN1C(=O)CNc2ncc(-c3ccc(-c4ncn[nH]4)nc3C)nc21,40.2%,–
CC(C)(C)n1nc(-c2cccc3ccccc23)c2c(N)ncnc21,-16.6%,–
